# PubChem BioAssay AID1259415 (National Center for Advancing Translational Sciences (NCATS), 2018)
# About 18,000 (4.4%) of roughly 410,000 compounds were called active. Inconclusive results (about 7%) are left out. This is one part of a sample in which actives are shown more often than they occur. Rule as the data show it: active = activity change below about -60%; inconclusive = no clear call, values can overlap the other calls; inactive = above about -39%.
# Experiment: qHTS Assay for inhibitors of the human cytomegalovirus (HCMV)
# Conditions: HFF cells, HCMV-luciferase reporter, 72 h; at 57.5 µM; stronger effect = lower value
# Outline: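 Steps: HFFs plated, 16 h 37C; compounds added; HCMV-luciferase added to MOI 1 PFU/cell; 72 h 37C; OneGlo reagent, 5 min room temperature; luminescence read, normalized to controls.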
# % is scaled to controls: 0 for no effect and ±100 for the full control effect.
row,Compound,"activity change, negative = inhibition"
1,O=C(CSc1cccc[n+]1[O-])NCCCc1ccccc1,-39.5% (inactive)
2,COc1cc(/C=C2/SC(=S)N(Cc3ccccc3)C2=O)cc(OC)c1O,-63.1% (active)
3,COc1ccc(C(=O)COC(=O)CCCC(=O)Nc2cc(C(F)(F)F)ccc2Cl)cc1,-1.47% (inactive)
4,Cc1nn(C)c(C)c1CN(C(=O)CCc1nnc(Cc2c[nH]c3ccccc23)o1)C(C)C,9.02% (inactive)
5,COc1cc(OC)c(OC)cc1/C=C/c1nc2ccccc2c(=O)n1-c1ccc(Br)c(C)c1,3.49% (inactive)
6,O=C(Nc1c(Cl)c(C2CC2)nn1-c1ccccc1)C(Cl)(Cl)Cl,12.3% (inactive)
7,COc1nc(OC)nc(N(C)CCO)n1,-12.6% (inactive)
8,CSc1ccc(CCNC(=O)c2ccc3c(c2)nc2n3CCOC2)cc1,11.7% (inactive)
9,O=C1CCCN1CCCNC(=S)Nc1ccc(F)c(Cl)c1,-22.1% (inactive)
10,COc1ccc(NC(=O)NCCN2CCN(c3ccc(C)cc3)CC2)c(Cl)c1,14.9% (inactive)
11,CC(=O)N1CCc2cc(S(=O)(=O)NC(Cc3ccccc3)C(=O)NCc3ccc(C)cc3)ccc21 (stereo unspecified),-12.2% (inactive)
12,Cc1c(NC(=O)CSc2cccc3cccnc23)c(=O)n(-c2ccccc2)n1C,-83.5% (active)
13,CCc1ccccc1NC(=O)Cc1ccc(NC(=O)N2CCCCc3ccccc32)cc1,18.7% (inactive)
14,COc1ccccc1CNS(=O)(=O)CC12CCC(CC1=O)C2(C)C (stereo unspecified),6.14% (inactive)
15,Cc1cc([N+](=O)[O-])c(NC2CCCCC2)c([N+](=O)[O-])c1,-18.1% (inactive)
16,Cc1cccc(C(=O)Nc2ccc(S(=O)(=O)N3CCCCC3c3cccnc3)cc2)c1 (stereo unspecified),-34.9% (inactive)
17,CCCSC1=C(C#N)C(c2ccccc2C)C(C(=O)OC)C(=O)N1 (stereo unspecified),-10.3% (inactive)
18,CCOc1ccc(-c2nonc2NC(=O)c2oc3ccc(CC)cc3c2C)cc1,29.2% (inactive)
19,CCCOc1ccc(Cc2c(O)nc(SC)[nH]c2=O)cc1C,15.7% (inactive)
20,CC(C)(C)OC(=O)N1CCC(c2c(C(=O)N3CCN(c4cccc(Cl)c4)CC3)cnn2-c2cccc(Cl)c2)CC1,26.6% (inactive)
21,COc1ccc(CN(Cc2ccco2)S(=O)(=O)c2ccc(S(=O)(=O)N3CCCC3)cc2)cc1,-62% (active)
22,CCOC(=O)CNC(=O)CN1C(=O)CCSc2ccccc21,55.2% (inactive)
23,c1ccc2cc3c(NCCN4CCOCC4)ccnc3cc2c1,-98.8% (active)

row,Compound,"activity change, negative = inhibition"
1,CCOC(=O)C1CCN(c2csc3ccc(C)cc3c2=O)CC1,-4.71% (inactive)
2,C/C(=N\NC(=O)Cc1ccccc1[N+](=O)[O-])c1cccnc1,44.6% (inactive)
3,CCOC(=O)CCC(=O)OCC(=O)NC(C)C1CC2CCC1C2 (stereo unspecified),-99.5% (active)
4,Cc1cccc(CC(=O)Nc2cccc(-c3cn4cccnc4n3)c2)c1,10% (inactive)
5,Nc1cc(N2CCCCCC2)c2nonc2c1[N+](=O)[O-],-24.1% (inactive)
6,COc1cccc(NC(=O)N2CCC(NC(=O)C(Cc3cccc(C)c3)NC(C)=O)CC2)c1 (stereo unspecified),-66.8% (active)
7,CCc1nc(C)cn1S(=O)(=O)c1cc(OC)c(C)cc1C,-33.9% (inactive)
8,Cc1ccc(N2C(=O)C3C4C=CC(CC4)C3C2=O)cc1Cl (stereo unspecified),2.41% (inactive)
9,COc1ccc(-c2nc(-c3ccccc3)no2)c(OC)c1,-60.9% (active)
10,COc1ccc(N2CCN(C3=NS(=O)(=O)C(c4cccc(Br)c4)=C3C)CC2)cc1,-29.4% (inactive)
11,CCOC(=O)c1cc(-c2ccccc2)n(CCC(=O)Nc2ccccc2CC)c1C,30.9% (inactive)
12,Cc1ccccc1C(=O)Nc1cc(C)c(O)c(-c2nc3ccccc3o2)c1,-13.9% (inactive)
13,CC(Sc1nnc2c(n1)C1CCC2(C)C1(C)C)C(=O)Nc1ccccc1 (stereo unspecified),-60.9% (active)
14,OCCC1CN(Cc2ccc3nsnc3c2)CCN1C1CCCC1 (stereo unspecified),-14.5% (inactive)
15,CC(OC(=O)/C=C/c1ccccc1)C(=O)Nc1ccc(C(N)=O)cc1 (stereo unspecified),-26.6% (inactive)
16,O=C(CSc1nnc2c(n1)[nH]c1ccccc12)NC1CCCCC1,-65.5% (active)
17,Cc1cc(NC(=O)C2CCC(CNS(=O)(=O)c3ccc(Br)s3)CC2)ccc1Br (stereo unspecified),-4.58% (inactive)
18,Cn1c(CCc2ccccc2)nnc1SCC(N)=O,8.58% (inactive)
19,Cc1ccc2nc(/C(C#N)=C\c3ccc(OC(=O)c4cccs4)cc3)[nH]c2c1,-67.5% (active)
20,O=C(OC12CC3CC(CC(C3)C1)C2)c1ccc(NCc2cc(O)ccc2O)cc1,-100% (active)
21,COc1ccccc1/C=C/C1=NC(=C\N(C)C)/C(=O)O1,64.2% (inactive)
22,COC(=O)C1=C(C(=O)OC)[C@@H]2N(C)c3ccccc3[C@@]23C[C@@H](C(=O)OC)N(C(C)=O)C3=N1,-27% (inactive)
23,Fc1cccc(-n2ncc3c2ncn2nc(-c4ccccc4Cl)nc32)c1,-25.2% (inactive)

row,Compound,"activity change, negative = inhibition"
1,Cc1cc2cc3n(c2nn1)N=C(Cl)CC3,-74.2% (active)
2,COc1cc2ccccc2cc1C(=O)Nc1cccc(-c2nc3ccccc3o2)c1,-27.9% (inactive)
3,Cc1cc(O)c(C(c2ccccc2)N2CCN(c3ccccc3F)CC2)c(=O)n1Cc1ccco1 (stereo unspecified),11.6% (inactive)
4,COc1cc(/C=C/C(=O)O)cc(S(=O)(=O)Nc2ccccc2SC)c1OC,-14.9% (inactive)
5,O=C(NC1CCCCCC1)C1CCN(C(=O)c2ccc(Cl)cc2)CC1,-37.2% (inactive)
6,COc1ccc(NC(=O)N(C)C[C@@H]2OCCCC[C@@H](C)Oc3ccc(NC(=O)NC4CCCCC4)cc3C(=O)N([C@H](C)CO)C[C@@H]2C)cc1,1.75% (inactive)
7,COCCNC(=S)N(CCc1c(C)[nH]c2ccc(C)cc12)Cc1cccnc1,5.87% (inactive)
8,O=C(CCl)Nc1ccc(Sc2ccc(NC(=O)CCl)cc2)cc1,-97.1% (active)
9,COc1ccc(CNC(=O)CSc2n[nH]c(-c3ccc(F)cc3)n2)cc1,19.4% (inactive)
10,O=C(CNS(=O)(=O)c1cccs1)N1CCN(c2ccccc2Cl)CC1,68.5% (inactive)
11,CC(=O)N1CCC(N(C(=O)Nc2ccc(Cl)cc2)C(C)C)CC1,-34.8% (inactive)
12,CCOC(=O)c1ccc(NC(=O)Cn2cc(S(=O)(=O)Cc3ccccc3F)c3ccccc32)cc1,0% (inactive)
13,Cc1ccc(Sc2ccncc2S(N)(=O)=O)cc1,55.9% (inactive)
14,N#Cc1nc(COc2ccc(-c3ccccc3)cc2)oc1NCc1cccnc1,-63.4% (active)
15,CCc1ccc(NS(=O)(=O)c2ccc3[nH]cc(C(=O)NCCc4cccc(C)c4)c(=O)c3c2)cc1,93.7% (inactive)
16,CSc1ccc(Cl)c(C(=O)OCC(=O)N2CC(C)OC(C)C2)c1 (stereo unspecified),-9.66% (inactive)
17,CC(=O)N1c2ccc(S(=O)(=O)N3CCC(C(=O)NCc4ccc(F)cc4)CC3)cc2CC1C (stereo unspecified),-39.5% (inactive)
18,CCOc1ccccc1NC(=O)NC1CCCCCCC1,-14.2% (inactive)
19,Cc1cccc(NC(=S)NCc2ccc3[nH]c4c(c3c2)CCCC4)c1,-72.9% (active)
20,CCOc1ccc(N2C(=O)CSC2=NC#N)cc1,-101% (active)
21,O=C1CSC(=O)N1CCOCCN1C(=O)CSC1=O,11.3% (inactive)
22,COc1cc2c(cc1OC)C(COc1ccc(F)cc1)N(C(=O)c1ccccc1F)CC2 (stereo unspecified),-11.8% (inactive)
23,CCOC(=O)C1C(=O)NCC1c1ccccc1 (stereo unspecified),25.9% (inactive)

row,Compound,"activity change, negative = inhibition"
1,Nc1nc(NCC2CCCO2)nc(Nc2ccccc2F)c1[N+](=O)[O-] (stereo unspecified),-34.2% (inactive)
2,CC1CCCCN1Cc1c(O)ccc2c(=O)c(-c3cccc(Cl)c3)c(C(F)(F)F)oc12 (stereo unspecified),11.3% (inactive)
3,Cc1n[nH]c(=O)c2c(NC(=O)CSc3ccccc3F)oc(C)c12,-30.8% (inactive)
4,Cc1ccccc1NC(=O)c1ccc(COc2ccc3c(C)cc(=O)oc3c2)cc1,10.2% (inactive)
5,CC(C)(C)OC(=O)N1CCC(c2c(C(=O)NCCc3ccsc3)cnn2-c2ccc(F)cc2F)CC1,0% (inactive)
6,CCCc1c(C(=O)Nc2ccc(F)cc2)cnn1-c1ccccc1,64.5% (inactive)
7,CCOc1cc(C(=O)OCC(=O)Nc2cccc(C)c2)ccc1OCC(=O)N1CCOCC1,-3.23% (inactive)
8,Cc1cc(NC(=O)c2ccc(-c3ccc(Cl)cc3)o2)cc(-c2nc3ncccc3o2)c1O,5.53% (inactive)
9,O=C(C1CCN(S(=O)(=O)c2cnc[nH]2)CC1)N1CCN(Cc2ccc3c(c2)OCO3)CC1,9.71% (inactive)
10,CC(=O)Nc1ccc(-c2ccnc3c2CC(C(=O)NC(C)C)O3)cc1 (stereo unspecified),-16.6% (inactive)
11,Cc1ccc(-c2cc(=O)c3ccc(F)cc3[nH]2)cc1,3.06% (inactive)
12,Cc1c(Cl)c([N+](=O)[O-])nn1Cc1ccc(C(=O)N/N=C\c2cc(Cl)ccc2O)o1,-93.7% (active)
13,CCOC(=O)Cc1ccc(NC(=O)Nc2c[nH]c(=O)[nH]c2=O)cc1,8.88% (inactive)
14,CCc1ccc(CNC(=O)C2CCN(c3nnc(C)c4c(C)n(-c5ccc(C)cc5)nc34)CC2)cc1,-8.15% (inactive)
15,Cc1ccc(C(=O)C(=S)N2CCOCC2)cc1,6.2% (inactive)
16,O=C(CN1CCN(c2ccccc2O)CC1)NC(=O)NCc1ccccc1,-4.33% (inactive)
17,CCn1cc(C(=O)N2CCN(c3cc(C)ccc3C)CC2)c(=O)c2cc(S(=O)(=O)N(C)C3CCCCC3)ccc21,10.1% (inactive)
18,Cc1c(C)n(Cc2ccc(Cl)cc2)c2ccc(C(=O)N3CCN(c4ccccc4F)CC3)cc12,0% (inactive)
19,O=C(OC1CCCCC1=O)c1cccc(S(=O)(=O)NCc2ccccc2)c1 (stereo unspecified),-28.2% (inactive)
20,COc1ccc(CCNCc2c(-c3ccccc3)n(C)c3ccccc23)cc1,-5.91% (inactive)
21,COC(=O)c1cc(S(=O)(=O)N2CCN(c3cc(C)ccc3C)CC2)c[nH]1,9.83% (inactive)
22,Cn1c(=O)n(C)c2cc(C(=O)Nc3ccc4c(c3)OCO4)ccc21,-96.3% (active)
